CYP2C19 act: activators of human cytochrome P450 2C19. 96,000 tested, under 10 active. AID 1025. activation factor at 5 µM. P33261. recombinant CYP2C19, luciferin-H EGE luminescence; stronger effect = higher value; 0 = fully inhibited enzyme, 1 = untreated enzyme;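 active means activation factor of at least 2 at 5 µM in the primary screen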
Target sequence (P33261 whole entry, looked up): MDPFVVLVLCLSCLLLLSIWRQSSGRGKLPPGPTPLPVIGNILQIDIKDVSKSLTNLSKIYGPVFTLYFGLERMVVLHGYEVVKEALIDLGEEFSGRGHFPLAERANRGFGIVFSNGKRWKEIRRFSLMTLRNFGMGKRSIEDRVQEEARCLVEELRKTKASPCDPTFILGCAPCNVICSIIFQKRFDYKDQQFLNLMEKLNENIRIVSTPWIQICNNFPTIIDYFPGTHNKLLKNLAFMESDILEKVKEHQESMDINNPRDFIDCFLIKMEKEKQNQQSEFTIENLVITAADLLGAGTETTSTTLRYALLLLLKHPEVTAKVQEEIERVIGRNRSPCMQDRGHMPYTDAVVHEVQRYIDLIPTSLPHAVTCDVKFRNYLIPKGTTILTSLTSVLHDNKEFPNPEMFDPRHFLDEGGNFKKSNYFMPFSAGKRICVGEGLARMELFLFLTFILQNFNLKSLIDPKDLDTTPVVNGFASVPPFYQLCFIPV
CYP2C9 activ: CYP2C9 (human) activation; P11712; recombinant CYP2C9, luciferin-H conversion, luminescence; stronger effect = higher value; factor 1 = untreated enzyme, 0 = blocked; activation factor at 5 µM; 96,000 tested, 1.4% active;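 active means activation factor of 2 or more for CYP2C9 at a 5 µM dose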
Cav3 T inh: blocks human Cav3.2 T-type calcium channel | Cav3.2-expressing cells, Fluo-4 calcium fluorescence FDSS; stronger effect = lower value | 100,000 tested, 4% active | AID 449739 | B-score at 10 µM | O95180;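 active means single-dose well whose peak fluorescence ratio is a statistical outlier from its plate by either plate-standardised score or position-corrected B-score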
CYP2C9 inh: inhibitors of human CYP2C9; inhibition, % at 5 µM; 96,000 tested, 20% active; CYP2C9 Supersomes, luciferin-H conversion, luminescence; P11712;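 active means blocking of liver enzyme CYP2C9 beyond about 50% at 5 µM, limit read from the data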
CYP2C19 inhib: blocks human cytochrome P450 2C19; P33261; CYP2C19 Supersomes, luciferin-H EGE luminescence, 30 min; inhibition, % at 5 µM; 96,000 tested, 21% active; AID 778;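 active means CYP2C19 inhibition above a set limit at 5 µM in the primary screen, cut at about 50% in these data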
Each line names hits and unclear results; the compound was inactive in the other large screens. Hits are enriched below; roughly 27% of the tested compounds scored in any of these assays.

CCOC(=O)Cn1nc(-c2ccc(C)cc2)ccc1=O	CYP2C9 inh 52
CC(C)(C)OC(=O)N[C@@H](Cc1ccccc1)c1nnc(SCC(=O)O)o1	CYP2C9 inh 56
O=C(CCc1nc(-c2ccccc2F)no1)NCCN1CCc2ccccc2C1	CYP2C19 inhib 60
CCOC(=O)Cc1csc(NC(=O)c2sc3nc4ccc(CC)cc4cc3c2N)n1	CYP2C9 inh 63
CC(C(=O)N1CCC(C(N)=O)CC1)N(c1ccc(Oc2ccccc2)cc1)S(C)(=O)=O (stereo not given)	none
CS(=O)(=O)NCCOc1ccc(S(=O)(=O)N2CCCc3ccccc32)cc1	CYP2C9 activ 2.1, CYP2C19 inhib 75
Cc1cc(C#N)c(C)n1-c1cc(S(=O)(=O)N2CCOCC2)ccc1N1CCCC1	CYP2C9 inh 73.3
CC(=O)OC1C(OC(C)=O)N(C(C)=O)C(=O)N1C(C)=O (stereo not given)	none
C/C(CCc1ccc2c(c1)OCO2)=N\N=C(/N)SC1CC(=O)N(c2ccc(Cl)cc2)C1=O (stereo not given)	Cav3 T inh -4.1, CYP2C9 inh 55
O=C(c1cccnc1)N1CCN(Cc2ccccc2Br)CC1	CYP2C19 inhib 79.6
COc1ccc2cc(CCNC(=O)c3ccc4c(c3)OCO4)c(=O)[nH]c2c1	CYP2C9 inh 81.5 (no result: Cav3 T inh)
CCOC(=O)c1ccc(N2C(=O)CC(N(Cc3ccc4c(c3)OCO4)C(=O)Nc3ccccc3)C2=O)cc1 (stereo not given)	CYP2C9 inh 89, CYP2C19 inhib 81
COc1cccc(Cn2cccc(NC(=O)Nc3ccc(C#N)cc3)c2=O)c1	none
COc1ccc(CCN2C(=O)CC(NCCc3ccc(S(N)(=O)=O)cc3)C2=O)cc1OC (stereo not given)	none
C=CCN(C(=O)CNC(=O)c1ccco1)C(C(=O)NC1CCCCC1)c1ccc(OC)cc1OC (stereo not given)	none
CCOC(=O)C1CCN(C(=O)COc2ccc(S(=O)(=O)NC(C)(C)C)cc2)CC1	none
CC[C@@H]1CC=C[C@H]2[C@H]1C(=O)N(Cc1ccccc1)[C@H]2c1cc(C)ccc1F	none (no result: CYP2C19 act, CYP2C9 activ, CYP2C9 inh, CYP2C19 inhib)
CC(/C=C/c1ccccc1)=N\Nc1nc(-c2ccccc2)cs1	none
COc1ccc(NCc2nnc(SCC(=O)Nc3cc(C(F)(F)F)ccc3Cl)o2)cc1	CYP2C9 inh 80, CYP2C19 inhib 82
CCCCn1c(SCC(=O)NCc2ccco2)nc2c(sc3ccccc32)c1=O	CYP2C9 inh 74
CC(CN1CCOCC1)OC(=O)c1cccc(Br)c1 (stereo not given)	CYP2C19 inhib 60.0
C=CCn1c(N2CCCCCC2)nc2c1c(=O)[nH]c(=O)n2C	none
Cc1sc2ncn(CC(=O)N(CC(=O)NC3CCCC3)Cc3cccs3)c(=O)c2c1C	CYP2C9 inh 56
C=CCSc1nccc(-c2cc(Cl)sc2Cl)n1	CYP2C9 inh 71.6, CYP2C19 inhib 80.5
COc1ccc(-c2oc3c4c(cc(OC)c3c(=O)c2CC=C(C)C)OC(C)(C)C=C4)c(OC)c1	none (no result: CYP2C19 act, CYP2C9 activ, CYP2C9 inh, CYP2C19 inhib)
CCCNC(=O)C1CCN(S(=O)(=O)c2ccc(Br)cc2)CC1	none (no result: CYP2C19 act, CYP2C9 activ, CYP2C9 inh, CYP2C19 inhib)
O=C(O)c1cn(-c2ccc(F)c(F)c2)c2c(F)c(F)c(F)c(F)c2c1=O	none
COC(=O)C1=C(C)N(c2ccc(OC)c(OC)c2)C(=O)C1	CYP2C9 inh 74
CC(=O)c1c(COC(=O)c2ccco2)nc2ccccc2[n+]1[O-]	CYP2C9 inh 63, CYP2C19 inhib 60
Cn1cccc1C(=O)OCc1csc(-c2ccccc2)n1	none
CCN1CCCC1CNC(=O)C1CCN(Cc2nc(-c3cccc(Br)c3)oc2C)CC1 (stereo not given)	none (no result: Cav3 T inh)
CCOC(=O)c1ccc(NC(=O)C2=C(C)Nc3nc(CCCO)nn3C2c2ccc(OC)cc2)cc1 (stereo not given)	none (no result: CYP2C19 act, CYP2C9 activ, CYP2C9 inh, CYP2C19 inhib)
CC(C)CNC(=O)c1cc(-c2ccc(Cl)c(Cl)c2)on1	none
O=C(Nc1ccc(Cl)c(Cl)c1)c1ccc(Cn2c(=O)[nH]c3ccsc3c2=O)cc1	none (no result: CYP2C19 act, CYP2C9 activ, CYP2C9 inh, CYP2C19 inhib)
CCCn1cnc2c(=O)oc3ccccc3c21	none (no result: CYP2C19 act, CYP2C9 activ, CYP2C9 inh, CYP2C19 inhib)
COc1ccccc1CNC(=O)c1ccc(S(=O)(=O)N2CCCC2)cc1	none
O=C(Nc1nc(-c2ccccc2)cs1)C1c2ccccc2Oc2ccccc21	Cav3 T inh -5.18, CYP2C9 inh 72.1
O=S(=O)(NCc1ccccc1)c1ccc(Cl)c(S(=O)(=O)NCc2ccccc2)c1	none
COc1ccc(S(=O)(=O)Nc2c(C)ccc3nsnc23)cc1OC	CYP2C19 inhib 69.4
Cn1cc(SCC(=O)NCC2CCCO2)c2ccccc21 (stereo not given)	CYP2C9 activ 2.2
CCCCn1c(-c2ccccc2)cnc1SCC(=O)NCCc1ccc(OC)c(OC)c1	Cav3 T inh -4.5, CYP2C9 inh 90, CYP2C19 inhib 96
O=C(/C=C/c1ccc(OC2CSC2)cc1)c1ccccc1	CYP2C19 inhib 61.0
O=c1[nH]c(C2CCCN(S(=O)(=O)c3ccc(F)cc3)C2)nc2c1nnn2Cc1ccccc1 (stereo not given)	none
CCOc1ccc(Nc2nc(NCCN3CCOCC3)nc(OC)n2)cc1	none
CCOCCCNC(=O)N[C@@H](Cc1ccccc1)C(=O)OC	none
Cc1cc(C)c(C#N)c(SC2CCCCC2=O)n1 (stereo not given)	CYP2C19 inhib 61
Cc1cc(NC(=O)CCCC(=O)N(c2ccccc2)C(C(=O)NC2CCCCC2)c2cccs2)no1 (stereo not given)	none (no result: CYP2C19 act, CYP2C9 activ, CYP2C9 inh, CYP2C19 inhib)
COc1ccc(C(=O)NCc2ccccc2OC)cc1	none (no result: CYP2C19 act, CYP2C9 activ, CYP2C9 inh, CYP2C19 inhib)
C=C(C)Cn1c(Sc2nc3ccccc3[nH]2)nc2c1c(=O)[nH]c(=O)n2C	CYP2C19 inhib 88
CCOC(=O)c1cnc(SCC(C)C)nc1N	CYP2C19 inhib 50
CCCNS(=O)(=O)c1ccc(OCC(=O)Nc2ccc3c(c2)OCCO3)cc1	CYP2C9 inh 70
CCOC(=O)c1cnc(SC)nc1Sc1ccccc1	CYP2C9 inh 60
COC(=O)c1ccccc1NC(=O)C1CCN(S(=O)(=O)c2cc(C)ccc2OC)CC1	CYP2C9 inh 87.7, CYP2C19 inhib 86.2
COCCNC(=O)C1c2ccccc2C(=O)N(CCOC)C1c1ccc(F)cc1 (stereo not given)	none
CCOC(=O)N1CCN(CC(=O)c2c[nH]c3ccc(F)cc23)CC1	CYP2C9 inh 51.0 (no result: Cav3 T inh)
Cn1nc(C(F)(F)F)c(C#N)c1N1CCN(c2ccc(F)cc2)CC1	CYP2C9 inh 82, CYP2C19 inhib 78
CCOC(=O)C1=C(CC)NC2=C(C(=O)CCC2)C1c1ccc(OC)c(OC)c1 (stereo not given)	CYP2C19 inhib 50
CN(CC(=O)Nc1c(Cl)cccc1Cl)C(=O)CCCN1C(=O)c2ccccc2C1=O	CYP2C9 inh 86
O=C(Nc1c(C(=O)Nc2ccccc2)cnn1-c1ccccc1)c1ccco1	none
CCOC(=O)C1CCCN(S(=O)(=O)c2c(C)c(C)cc(C)c2C)C1 (stereo not given)	CYP2C19 inhib 87
CCCCOC(=O)c1[nH]c2c(c1C)C(=O)CC(c1cc(OC)c(OC)c(OC)c1)C2 (stereo not given)	CYP2C9 inh 63.4
Cc1ccnc(N2C(=O)c3ccccc3C2O)c1 (stereo not given)	CYP2C19 inhib 50.0
CS(=O)(=O)N1CCCC(C(=O)NC2CCCCCCC2)C1 (stereo not given)	none

High-throughput results deposited in PubChem by several laboratories.
